This is part of a sample that, as a whole, favours compounds with a hit. Of some 79,000 tested, about 15% had one in any assay. Values without a mark were called inactive. The source made the active and inactive calls. Cut-off read from the data, not from the text of the source: active = growth inhibition above about 70%; inactive = the rest.

Assay [1] in a line: NCI Yeast Anticancer Drug Screen. Data for the rad50 strain (AID 155).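 Note: 0% = growth of vehicle-only cultures of the same strain.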 As to conditions: S. cerevisiae rad50 strain growth inhibition, active compounds read high. Summed up:
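Genetically altered yeast (DNA repair pathway); compound treatment; growth inhibition vs vehicle ctrl.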

Assay [2] can be described thus: NCI Yeast Anticancer Drug Screen. Data for the mec2-1 strain (AID 157). As to conditions: S. cerevisiae mec2-1 strain, active compounds read high. In short, it runs like this:
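Readout is yeast growth inhibition, normalised to vehicle-treated controls, in the mec2-1 strain exposed to compound.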

The nature of assay [3]: NCI Yeast Anticancer Drug Screen. Data for the sgs1 mgt1 strain (AID 161).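 Note: 0% = growth of cultures given vehicle only.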 As to conditions: S. cerevisiae sgs1 mgt1 strain, active compounds read high. Summed up:
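Compounds are added to genetically altered yeast, and growth is compared with cultures given vehicle alone to give percent inhibition.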

The nature of assay [4]: NCI Yeast Anticancer Drug Screen. Data for the cln2 rad14 strain (AID 165).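 Note: 0% = growth equal to vehicle treated cultures.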 The following applies: S. cerevisiae cln2 rad14 strain, active compounds read high. Summed up: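 Relative to vehicle controls, growth inhibition of compound-treated cln2 rad14 yeast was recorded.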
Assay [5] can be described thus: NCI Yeast Anticancer Drug Screen. Data for the bub3 strain (AID 167). As to conditions: S. cerevisiae bub3 mutant strain, active compounds read high. In short, it runs like this:
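Yeast carrying a defined mutation is treated with each compound, and growth is compared with that of vehicle-exposed cells to give inhibition.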

Assay [6] is described as follows: NCI Yeast Anticancer Drug Screen. Data for the mlh1 rad18 strain (AID 175). The following applies: S. cerevisiae mlh1 rad18 strain growth inhibition, active compounds read high. Summed up:
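Test agents were incubated with a yeast strain of defined genotype (DNA damage repair defect). Inhibition of growth was derived by comparison with vehicle-exposed cultures.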

[7] abbreviates: at 5.0 µM (retest, dose inferred, filed as 0.5).
Where [8] appears, read: at 50.0 µM (retest, dose inferred, filed as 5.0).

As for `O=C(/C=C\C(=O)Nc1cccc(N(Cc2ccccc2)Cc2ccccc2)c1)Nc1cccc(N(Cc2ccccc2)Cc2ccccc2)c1`, the growth inhibition in assay [1] (setting [7]) was -5%; in assay [1] (setting [8]), 2%; in assay [1] (at 50.0 µM), 61.5%; in assay [2] (setting [7]), -10%; in assay [2] (setting [8]), -1%; in assay [2] (at 50.0 µM), 87.2% (active). Further, the growth inhibition was 0% in assay [3] (setting [7]); 5% in assay [3] (setting [8]); 85.5% (active) in assay [3] (at 50.0 µM); 4% in assay [4] (setting [7]); 13% in assay [4] (setting [8]); 67% in assay [4] (at 50.0 µM). For the same compound, the growth inhibition was -2% in assay [5] (setting [7]); 3% in assay [5] (setting [8]); 46.2% in assay [5] (at 50.0 µM); -3% in assay [6] (setting [7]); 3% in assay [6] (setting [8]); 82% (active) in assay [6] (at 50.0 µM).

Take `O=[N+]([O-])c1ccc(CN2CCN(c3nccs3)CC2)cc1`: the growth inhibition was 5% in assay [1] (setting [7]); 22% in assay [1] (setting [8]); 76.8% (active) in assay [1] (at 50.0 µM); -3% in assay [2] (setting [7]); 11% in assay [2] (setting [8]); 51% in assay [2] (at 50.0 µM). Further, the growth inhibition in assay [3] (setting [7]) is 1%; in assay [3] (setting [8]), 61%; in assay [3] (at 50.0 µM) it was 77.8% (active); in assay [4] (setting [7]), -1%; in assay [4] (setting [8]) it was 29%; in assay [4] (at 50.0 µM), 34.5%. Moreover, the growth inhibition is -1% in assay [5] (setting [7]); 38% in assay [5] (setting [8]); 66.6% in assay [5] (at 50.0 µM); 3% in assay [6] (setting [7]); 46% in assay [6] (setting [8]); 66.2% in assay [6] (at 50.0 µM).

For `O=C1CC(c2ccccc2)C(c2ccccc2)CO1` (configuration not stated), the growth inhibition in assay [1] (setting [7]) was 85% (active); in assay [1] (setting [8]), 99% (active); in assay [1] (at 50.0 µM) it was 84.9% (active); in assay [2] (setting [7]) it was 35%; in assay [2] (setting [8]), 99% (active); in assay [2] (at 50.0 µM), 92.7% (active). In addition, the growth inhibition in assay [3] (setting [7]) was 52%; in assay [3] (setting [8]) it was 98% (active); in assay [3] (at 50.0 µM), 91.5% (active); in assay [4] (setting [7]), 13%; in assay [4] (setting [8]) it was 98% (active); in assay [4] (at 50.0 µM), 93.8% (active). For the same compound, the growth inhibition is 56% in assay [5] (setting [7]); 97% (active) in assay [5] (setting [8]); 94% (active) in assay [5] (at 50.0 µM); 74% (active) in assay [6] (setting [7]); 99% (active) in assay [6] (setting [8]); 93.7% (active) in assay [6] (at 50.0 µM).

For `O=C1c2ccccc2C(O)(c2ccccc2)N1c1ccc([N+](=O)[O-])cc1` (configuration not stated), the growth inhibition in assay [1] (setting [7]) is 7%; in assay [1] (setting [8]), 99% (active); in assay [1] (at 50.0 µM), 99% (active); in assay [2] (setting [7]) it was 10%; in assay [2] (setting [8]), 100% (active); in assay [2] (at 50.0 µM) it was 99.3% (active). Also, the growth inhibition is 0% in assay [3] (setting [7]); 99% (active) in assay [3] (setting [8]); 99.3% (active) in assay [3] (at 50.0 µM); -3% in assay [4] (setting [7]); 99% (active) in assay [4] (setting [8]); 98.9% (active) in assay [4] (at 50.0 µM). In addition, the growth inhibition in assay [5] (setting [7]) is -2%; in assay [5] (setting [8]), 99% (active); in assay [5] (at 50.0 µM), 99% (active); in assay [6] (setting [7]), 5%; in assay [6] (setting [8]), 99% (active); in assay [6] (at 50.0 µM) it was 99.3% (active).

For the compound `N#C/C(=C1C=C/C(=N/O)c2ccccc2/1)c1ccc(Cl)cc1`, the growth inhibition is 11% in assay [1] (setting [7]); 17% in assay [1] (setting [8]); 56% in assay [1] (at 50.0 µM); -6% in assay [2] (setting [7]); 26% in assay [2] (setting [8]); 77.3% (active) in assay [2] (at 50.0 µM). In addition, the growth inhibition in assay [3] (setting [7]) was 1%; in assay [3] (setting [8]), 1%; in assay [3] (at 50.0 µM) it was 60.8%; in assay [4] (setting [7]), -1%; in assay [4] (setting [8]), 6%; in assay [4] (at 50.0 µM), 41.1%. Moreover, the growth inhibition in assay [5] (setting [7]) is -4%; in assay [5] (setting [8]) it was 61%; in assay [5] (at 50.0 µM) it was 34.5%; in assay [6] (setting [7]) it was -9%; in assay [6] (setting [8]), 28%; in assay [6] (at 50.0 µM), 72.6% (active).

As to `CCCCCCCCCCCCCCCCOc1ccc(S(=O)(=O)N/N=c2/sc3ccc(S(=O)(=O)O)cc3n2C)cc1C(=O)O`, the growth inhibition was 6% in assay [1] (setting [7]); 88% (active) in assay [1] (setting [8]); 79.6% (active) in assay [1] (at 50.0 µM); 6% in assay [2] (setting [7]); 63% in assay [2] (setting [8]); 78.7% (active) in assay [2] (at 50.0 µM). Also, the growth inhibition in assay [3] (setting [7]) was 0%; in assay [3] (setting [8]), 76% (active); in assay [3] (at 50.0 µM) it was 76% (active); in assay [4] (setting [7]), 16%; in assay [4] (setting [8]) it was 62%; in assay [4] (at 50.0 µM), 40.2%. Also, the growth inhibition in assay [5] (setting [7]) was -3%; in assay [5] (setting [8]), 83% (active); in assay [5] (at 50.0 µM), 68.8%; in assay [6] (setting [7]), -13%; in assay [6] (setting [8]), 88% (active); in assay [6] (at 50.0 µM) it was 73.4% (active).

Consider `CCCCN(CCCC)c1ccc2c(c1)C(O)c1ccccc1-2` (configuration not stated), for which the growth inhibition in assay [1] (setting [7]) is 6%; in assay [1] (setting [8]), 81% (active); in assay [1] (at 50.0 µM), 76.5% (active); in assay [2] (setting [7]), 2%; in assay [2] (setting [8]), 74% (active); in assay [2] (at 50.0 µM) it was 59.2%. For the same compound, the growth inhibition was 4% in assay [3] (setting [7]); 78% (active) in assay [3] (setting [8]); 88.1% (active) in assay [3] (at 50.0 µM); 5% in assay [4] (setting [7]); 85% (active) in assay [4] (setting [8]); 74.8% (active) in assay [4] (at 50.0 µM). The growth inhibition in assay [5] (setting [7]) was 0%; in assay [5] (setting [8]) it was 77% (active); in assay [5] (at 50.0 µM), 82% (active); in assay [6] (setting [7]), 15%; in assay [6] (setting [8]), 72% (active); in assay [6] (at 50.0 µM), 85.2% (active).

As to `CCc1ccc(N(C(C)=O)C2=C(Cl)C(=O)c3ccccc3C2=O)cc1`, the growth inhibition in assay [1] (setting [7]) was 99% (active); in assay [1] (setting [8]), 99% (active); in assay [1] (at 50.0 µM), 98.4% (active); in assay [2] (setting [7]), 100% (active); in assay [2] (setting [8]) it was 99% (active); in assay [2] (at 50.0 µM), 91% (active). Besides, the growth inhibition was 100% (active) in assay [3] (setting [7]); 100% (active) in assay [3] (setting [8]); 99.2% (active) in assay [3] (at 50.0 µM); 99% (active) in assay [4] (setting [7]); 99% (active) in assay [4] (setting [8]); 77% (active) in assay [4] (at 50.0 µM). The growth inhibition in assay [5] (setting [7]) was 99% (active); in assay [5] (setting [8]), 100% (active); in assay [5] (at 50.0 µM) it was 67.9%; in assay [6] (setting [7]), 100% (active); in assay [6] (setting [8]) it was 99% (active); in assay [6] (at 50.0 µM) it was 98.7% (active).

In the case of `S=C1C(=Nc2ccccc2)N(c2ccccc2)/C(=N\c2cccc[n+]2Cc2ccccc2)N1c1ccccc1`, the growth inhibition in assay [1] (setting [7]) was -17%; in assay [1] (setting [8]), 89% (active); in assay [1] (at 50.0 µM), 96.6% (active); in assay [2] (setting [7]), -10%; in assay [2] (setting [8]) it was 99% (active); in assay [2] (at 50.0 µM), 97.9% (active). Also, the growth inhibition in assay [3] (setting [7]) was -1%; in assay [3] (setting [8]), 72% (active); in assay [3] (at 50.0 µM), 98.7% (active); in assay [4] (setting [7]), -17%; in assay [4] (setting [8]), 48%; in assay [4] (at 50.0 µM), 94.5% (active). For the same compound, the growth inhibition in assay [5] (setting [7]) is -20%; in assay [5] (setting [8]), 85% (active); in assay [5] (at 50.0 µM) it was 98% (active); in assay [6] (setting [7]), -23%; in assay [6] (setting [8]), 96% (active); in assay [6] (at 50.0 µM) it was 98.2% (active).
